The target in this assay is MAP kinase-activated protein kinase 3 (Homo sapiens) (UniProt Q16644). As to conditions: at 1 µM.
Chain of MAP kinase-activated protein kinase 3 (Homo sapiens) (Q16644 whole entry, looked up): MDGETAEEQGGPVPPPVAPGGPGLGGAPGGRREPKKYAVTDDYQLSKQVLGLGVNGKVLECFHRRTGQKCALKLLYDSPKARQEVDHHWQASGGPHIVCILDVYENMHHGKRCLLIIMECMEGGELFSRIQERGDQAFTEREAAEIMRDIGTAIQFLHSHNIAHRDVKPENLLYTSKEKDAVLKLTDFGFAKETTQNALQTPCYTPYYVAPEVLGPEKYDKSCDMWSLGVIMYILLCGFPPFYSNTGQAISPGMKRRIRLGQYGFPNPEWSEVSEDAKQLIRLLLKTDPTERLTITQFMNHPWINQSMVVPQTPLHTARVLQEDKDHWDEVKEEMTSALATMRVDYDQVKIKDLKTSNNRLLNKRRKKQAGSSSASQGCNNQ
Consider `c1ccc(-c2cnc(Nc3ccc(OCCN4CCCC4)cc3)s2)cc1`, for which the residual activity turned out to be 118%.

As for `O=C1NC(=O)c2c1c1c3ccccc3[nH]c1n1cncc21`, the residual activity stood at 86%.

With `COc1ccc(S(=O)(=O)N(CCO)c2ccccc2CN(C)C/C=C/c2ccc(Cl)cc2)cc1`, the residual activity was determined as 118%.

With `Oc1ccc(-c2nc(-c3ccc(F)cc3)c(-c3ccncc3)[nH]2)cc1`, the residual activity was found to be 127%.

As for `O=[N+]([O-])c1ccc(-c2nc(-c3ccc(F)cc3)c(-c3ccncc3)[nH]2)cc1`, the residual activity turned out to be 105%.

Consider `Nc1ncnc2c1cnn2-c1ccccc1`, for which the residual activity was determined as 95%.

Take `O=C1Nc2ccc(Cl)cc2/C1=C/c1cc(Cl)c(O)c(Cl)c1`: the residual activity amounted to 92%.

For `NC(=O)c1ccc2[nH]c(-c3ccc(Oc4ccc(Cl)cc4)cc3)nc2c1`, the residual activity is 111%.

In the case of `Cc1nc(-c2ccccc2)c(-c2ccncc2)o1`, the residual activity stood at 103%.

Consider `c1ccc(-c2n[nH]cc2-c2ccnc3ccccc23)nc1`, for which the residual activity is 109%.

With `Cn1c2ccccc2c2c3c(c4c5ccccc5n(CCC#N)c4c21)CNC3=O`, the residual activity stood at 131%.

On to `CO[C@H]1[C@@H](OC)C[C@H](C)[C@@H](OC)C2=CC(=O)C=C(NC(=O)/C(C)=C/C=C/[C@H](OC)[C@@H](OC(N)=O)/C(C)=C/[C@@H]1C)C2=O`, for which the residual activity came out at 110%.

As for `c1ccc(-c2n[nH]c3c2oc2ccccc23)cc1`, the residual activity turned out to be 94%.

Turning to `NCCNc1ncc(C(N)=O)c(Nc2cccc(C(F)(F)F)c2)n1`, the residual activity was found to be 106%.

Take `COc1ccc(CNc2nc(N(CCO)CCO)nc3c2ncn3C(C)C)cc1`: the residual activity amounted to 110%.

In the case of `O=c1c(-c2ccc(F)cc2)c(-c2ccncc2)[nH]n1-c1ccc(Cl)cc1`, the residual activity amounted to 122%.

For `N#CCCc1ccc2c(c1)-c1[nH]c3ccc([N+](=O)[O-])cc3c1CC(=O)N2`, the residual activity stood at 100%.

Consider `Cn1cnc2cc3c(Nc4cccc(Br)c4)ncnc3cc21`, for which the residual activity was 107%.

Take `CC[n+]1c(/C=C/N(C)c2ccccc2)n(-c2ccccc2)c2ccc(-c3nc4ccccc4s3)cc21`: the residual activity amounted to 100%.

In the case of `O=C1c2ccccc2-[n+]2ccc3c([nH]c4ccccc43)c21`, the residual activity is 115%.

As for `Oc1c2ccccc2c2c3c(cccc13)N=N2`, the residual activity came to 100%.

With `CO[C@H]1C[C@@H]2CC[C@@H](C)[C@@](O)(O2)C(=O)C(=O)N2CCCC[C@H]2C(=O)O[C@H]([C@H](C)C[C@@H]2CC[C@@H](O)[C@H](OC)C2)CC(=O)[C@H](C)/C=C(\C)[C@@H](O)[C@@H](OC)C(=O)[C@H](C)C[C@H](C)/C=C/C=C/C=C/1C`, the residual activity worked out at 103%.

Turning to `c1ccc2c(-c3ccncc3)c[nH]c2c1`, the residual activity was 103%.

Take `O=C1Nc2ccc(Br)cc2/C1=C\c1cc2c([nH]1)CCCC2`: the residual activity was 126%.

Take `CN(C)CCCn1cc(C2=C(c3c[nH]c4ccccc34)C(=O)NC2=O)c2ccccc21`: the residual activity came to 137%.

Turning to `Nc1nc(Nc2ccc(S(N)(=O)=O)cc2)nn1C(=S)Nc1c(F)cccc1F`, the residual activity stood at 97%.

For `COc1cc2ncnc(Nc3ccc(Oc4ccccc4)cc3)c2cc1OC`, the residual activity worked out at 118%.

As to `O=c1cc(N2CCOCC2)oc2c1ccc1ccccc12`, the residual activity is 127%.

For the compound `Nc1nc(Nc2ccc(S(N)(=O)=O)cc2)nn1C(=O)c1c(F)cccc1F`, the residual activity amounted to 103%.

For `Cc1ccc(S(=O)(=O)/C=C/C#N)cc1`, the residual activity was determined as 94%.

On to `COc1cc2nccc(Oc3ccc(NC(=S)NC(=O)c4ccccc4C)cc3)c2cc1OC`, for which the residual activity turned out to be 101%.

Consider `O=c1cc(-c2cccc3c2Sc2ccccc2S3)oc(N2CCOCC2)c1`, for which the residual activity came to 115%.

For `Nc1n[nH]c2nnc(-c3c(-c4ccccc4)nn4ccccc34)cc12`, the residual activity is 99%.

As to `CN(C)c1ccc(/C=C2\C(=O)Nc3ccccc32)cc1`, the residual activity is 101%.

With `O=C1NC(=O)/C(=C\c2ccc3nccnc3c2)S1`, the residual activity stood at 97%.

For the compound `Nc1n[nH]c2nc3ccccc3nc12`, the residual activity amounted to 99%.
